The whole screen tested about 390,000 compounds, of which about 2,200 (0.56%) were called active. Where a call stands in place of a potency, no number is given. About 3% were inconclusive and are not listed. This is one part of a sample in which actives are shown more often than they occur. Calls come from the whole dose curve; as a rule, active = well fitted inhibition curve with a large enough effect; inconclusive = small, poorly fitted or top-dose-only effect; inactive = no such curve, though single readings can be large or run the other way.
molecular target: Chromobox protein homolog 1 (Homo sapiens) (UniProt P83916); assay: HTS for Inhibitors of HP1-beta Chromodomain Interactions with Methylated Histone Tails; conditions: AlphaScreen HP1-beta / biotin-H3K9me3 peptide binding; series mostly up to 114 µM; note: nearly all actives have a fitted effect of over 70% in size
Sequence (P83916 whole entry, looked up): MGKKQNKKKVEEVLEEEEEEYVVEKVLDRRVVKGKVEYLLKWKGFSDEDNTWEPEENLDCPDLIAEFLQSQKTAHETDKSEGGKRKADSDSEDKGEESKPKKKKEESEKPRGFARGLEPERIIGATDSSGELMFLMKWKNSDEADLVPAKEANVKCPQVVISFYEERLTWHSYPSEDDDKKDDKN
How it was run: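 Compound inhibition of the preformed complex between 50 nM HP1-beta and 50 nM biotinylated H3K9me3 peptide was read by AlphaScreen. Buffer was PBS pH 7.4 with 0.01% Tween-20. Incubations ran 30 min at room temperature, with 10 ug/mL donor/acceptor beads.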
Potency is the fitted concentration of half-maximal effect.

Structure (SMILES) | Potency
COc1cc(/C=C/C(=O)OCC(=O)Nc2cccc(Oc3ccccc3)c2)ccc1O | inactive
COc1ccc(Cn2c(=O)sc3ccccc32)cc1OC | inactive
O=C1/C(=C/c2ccc3c(c2)OCO3)CCC/C1=C\c1ccc2c(c1)OCO2 | 28.2 µM (active)
Cc1cccc(C)c1Nc1c(-c2ccccc2O)nc2ncccn12 | inactive
Cc1csc(Nc2ccc(Cl)cc2)[n+]1-c1ccc(Cl)cc1 | 17.8 µM (active)
COc1ccc(CCNC(=O)CCCCn2c(=O)c3ccccc3n(Cc3ccccc3)c2=O)cc1OC | inactive
Cn1c(CCCOc2ccc(Cl)cc2Cl)n[nH]c1=S | inactive
COc1ccc(Cc2nc3ccc(C(=O)NCc4ccccc4C)cc3o2)cc1 | inactive
CC(C)C(=O)Nc1nc2c(s1)CC(C(C)(C)C)CC2 (stereo unspecified) | inactive
Cc1ccc(Cl)cc1NC(=O)/C(C#N)=C\c1cn(Cc2ccc(F)cc2)c2ccccc12 | inactive
COc1cccc(NCCC(=O)c2cccc([N+](=O)[O-])c2)c1 | 79.4 µM (active)
COc1ccc(CN(Cc2ccccc2)C(=O)c2ccc(O)cc2)cc1COc1ccc(NC(C)=O)cc1 | inactive
CCOc1ccc(N2CC(C)Cn3c2nc2c3c(=O)n(Cc3c(F)cccc3Cl)c(=O)n2C)cc1 (stereo unspecified) | inactive
Cc1ccc(NC(=O)NC(C)c2c(-n3cccc3)sc(C)c2C)c(C)c1 (stereo unspecified) | inactive
COc1cccc(CNC(=O)c2ccc3c(c2)sc2nc(-c4cccc(OC)c4)cn23)c1 | inactive
Cc1nc2c(c(C)nn2-c2ccccc2)c(C)c1CCC(=O)NCCc1ccc(Cl)cc1 | inactive
COC(=O)/C=C\C(=O)Nc1cccc([N+](=O)[O-])c1 | 10 µM (active)
Cc1c(NC(=O)c2cc(=O)c3ccccc3o2)c(=O)n(-c2ccccc2)n1C | inactive
Cn1c(=O)c(=O)n(C)c2cc(S(=O)(=O)NCCc3ccccc3)ccc21 | inactive
CCN1CCN(c2ccc([N+](=O)[O-])cc2C(=O)c2ccc(Cl)cc2)CC1 | inactive
O=C(CN1CCC(NC(=O)C2CC2)CC1)Nc1ccccc1[N+](=O)[O-] | inactive
O=C(c1cccc(Br)c1)N1CCN(Cc2cc(=O)n3nc(-c4ccccc4)sc3n2)CC1 | inactive
COc1ccccc1-c1nnc(C2CCN(C(=O)c3ccc(Cl)cc3)CC2)o1 | inactive
Cc1ccc2nc(COc3cccc(NC(=O)c4cccc(Cl)c4)c3)cc(=O)n2c1 | inactive
Cc1ccccc1CS(=O)(=O)CC1Nc2ccc(C(=O)NCc3ccc(Cl)cc3)cc2NC1=O (stereo unspecified) | inactive
O=C(NC1=CC(=O)c2ccccc2C1=O)c1ccccc1 | 22.4 µM (active)

Source: PubChem BioAssay AID540317 (National Center for Advancing Translational Sciences (NCATS), 2011)
